Results taken from PubChem BioAssay (NCATS).
Unmarked numbers belong to inactive results. Records with an inconclusive call do not appear. Where a call stands in place of a potency, no number is given. Activity calls are given as the source filed them. Unless noted, calls come from the whole dose curve; as a rule, active = well fitted curve in the direction sought with a large enough effect; inconclusive = small, poorly fitted or top-dose-only effect, or another doubt; inactive = no such curve, though single readings can be large; an effect the other way counts as inactive or inconclusive.

Columns and labels:
[1] = molecular target: Lysosomal acid glucosylceramidase (Homo sapiens) (UniProt P04062); test: Glucocerebrosidase-p2 (AID 348; in the data active = potency below about 10 µM; note: potency is the fitted concentration of half-maximal effect); settings: purified GBA, blue fluorogenic substrate, 40 min
Sequence of Lysosomal acid glucosylceramidase (Homo sapiens) (P04062 whole entry, looked up): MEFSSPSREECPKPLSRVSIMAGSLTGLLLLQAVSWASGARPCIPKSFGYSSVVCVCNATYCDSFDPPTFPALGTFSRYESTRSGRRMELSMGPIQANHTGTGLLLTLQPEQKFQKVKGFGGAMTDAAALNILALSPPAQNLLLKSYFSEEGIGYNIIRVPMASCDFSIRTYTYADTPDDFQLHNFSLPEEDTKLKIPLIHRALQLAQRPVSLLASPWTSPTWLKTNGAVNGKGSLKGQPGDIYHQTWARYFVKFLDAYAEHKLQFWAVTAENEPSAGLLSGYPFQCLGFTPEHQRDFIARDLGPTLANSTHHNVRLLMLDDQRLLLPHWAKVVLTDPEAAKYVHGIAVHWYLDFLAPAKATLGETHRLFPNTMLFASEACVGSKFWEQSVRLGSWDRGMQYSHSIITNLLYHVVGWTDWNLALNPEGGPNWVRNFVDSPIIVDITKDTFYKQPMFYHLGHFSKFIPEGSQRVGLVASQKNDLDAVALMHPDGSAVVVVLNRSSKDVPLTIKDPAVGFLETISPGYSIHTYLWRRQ
How it was run: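 Normal human glucocerebrosidase (0.2 nM) with blue fluorogenic substrate (80 uM final) in citrate/phosphate pH 5.9 with 10mM sodium taurocholate, 0.01% tween-20; 40 min RT, NaOH/glycine stop; fluorescence Ex 365/Em 440; AC50 from a titration from 0.6 nM upwards.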

[2] = AP1 Signaling Pathway (AID 357; active = well fitted curve in either direction with a large enough effect, not every such curve was filed as active;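 note: ME-180 reporter cells stimulated with EGF at its EC50 level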); settings: ME-180 AP-1-bla reporter, EGF-induced, beta-lactamase ratio, 5 h; at 7.69 µM (top of the series) unless noted
How it was run: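 Beta-lactamase reporter under AP-1 response element, ME-180 background. Stimulus: EC50 EGF. Compound exposure 5 h, 37 °C. Detection: CCF4, 2.5 h RT, 460/530 nm. Values: AC50 from titration.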

[3] = NFAT Signaling Pathway (AID 444; active = well fitted curve in either direction with a large enough effect, not every such curve was filed as active;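 note: carbachol stimulus at about its EC50 of 1 µM final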); settings: Jurkat NFAT-bla M1, carbachol, beta-lactamase ratio, 5 h; at 7.69 µM (top of the series) unless noted
How it was run: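 Read-out: CCF4 FRET ratio (460 nm/530 nm) after 1 h RT dye loading, used for %activity and AC50 from titration series. Cells: Jurkat NFAT-β-lactamase/M1 line, treated with compound plus 1 uM carbachol for 5 h, 37 °C.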

[4] = Stat Signaling Pathway (AID 446; active = well fitted curve in either direction with a large enough effect, not every such curve was filed as active;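 note: ME-180 cervical cancer cells given 40 pM IL-6 alongside compound; SIE-controlled beta-lactamase reporter measured as 460/530 nm FRET emission ratio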); settings: ME-180 SIE beta-lactamase reporter, IL-6 stimulated, 5 h; at 7.69 µM (top of the series) unless noted
How it was run: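 Compound effects on IL-6-induced STAT reporter activity were measured in ME-180 cells. After overnight culture, cells were co-treated with 40 pM IL-6 for 5 hrs before beta-lactamase substrate loading at room temperature.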

[5] = molecular target: Glucocorticoid receptor (Homo sapiens) (UniProt P04150); test: GR-GFP Redistribution (AID 450;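 active = compounds whose dose series gives a full or clear partial fitted curve of increased nuclear translocation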; note: potency is the fitted concentration of half-maximal effect); settings: U2OS GR-GFP nuclear translocation, laser cytometry, 2 h
Sequence of Glucocorticoid receptor (Homo sapiens) (P04150 whole entry, looked up, the tested form may be a part): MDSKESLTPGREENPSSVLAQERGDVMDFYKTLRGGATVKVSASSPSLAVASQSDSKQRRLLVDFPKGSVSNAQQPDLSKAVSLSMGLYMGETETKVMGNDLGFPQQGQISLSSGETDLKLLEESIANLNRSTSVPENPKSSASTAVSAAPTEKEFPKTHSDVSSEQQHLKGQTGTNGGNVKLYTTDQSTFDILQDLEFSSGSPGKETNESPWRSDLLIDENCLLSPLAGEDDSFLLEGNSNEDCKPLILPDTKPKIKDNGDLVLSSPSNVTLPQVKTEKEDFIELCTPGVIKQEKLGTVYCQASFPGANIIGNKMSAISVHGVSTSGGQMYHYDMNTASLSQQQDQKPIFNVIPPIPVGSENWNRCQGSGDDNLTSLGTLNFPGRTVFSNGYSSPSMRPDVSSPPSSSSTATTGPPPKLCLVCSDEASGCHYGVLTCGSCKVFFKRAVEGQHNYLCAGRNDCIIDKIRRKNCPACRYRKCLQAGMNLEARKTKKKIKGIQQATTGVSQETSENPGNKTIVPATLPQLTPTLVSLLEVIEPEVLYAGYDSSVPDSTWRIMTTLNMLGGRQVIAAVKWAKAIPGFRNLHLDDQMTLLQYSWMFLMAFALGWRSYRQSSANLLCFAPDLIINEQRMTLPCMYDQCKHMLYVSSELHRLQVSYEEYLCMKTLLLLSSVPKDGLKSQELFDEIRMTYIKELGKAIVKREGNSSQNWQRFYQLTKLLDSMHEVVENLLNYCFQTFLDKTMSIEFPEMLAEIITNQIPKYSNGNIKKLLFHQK

[6] = molecular target: Glucocorticoid receptor (Homo sapiens) (UniProt P04150); test: GR-EFC Redistribution (AID 451; calls by dose curve; note: potency is the fitted concentration of half-maximal effect); settings: CHO-K1 GR-EFC translocation, beta-gal luminescence, 2 h
How it was run: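 Translocation of GR-ED fusion to nuclear EA restores b-gal, read by luminescence after 1 h room-temperature detection. Engineered CHO-K1 biosensor cells, 1,000/well, exposed 2 h at 37 C to titrations up to 46 uM final.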

[7] = molecular target: Mitogen-activated protein kinase 10 (Mus musculus) (UniProt Q61831); test: JNK3 AlphaScreen Assay (AID 530; active = well fitted curve in either direction with a large enough effect, not every such curve was filed as active;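 note: kinase came from lysate of stimulated human HepG2 cells; signal reports phosphorylation of biotinylated GST-cJun 1-79 at Ser73 with 10 µM ATP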); settings: JNK3 lysate, c-Jun phosphorylation; series mostly up to 57.1 µM
How it was run: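 qHTS titrations with 15 min compound pre-incubation before adding ATP (10 uM final). Read-out: AlphaScreen of Ser73-phosphorylated biotin-GST-cJun using HepG2 lysate JNK3 activated by IL-1β and TNFα.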

[8] = molecular target: 3',5'-cyclic-AMP phosphodiesterase 4B (Homo sapiens) (UniProt Q07343); test: qHTS Assay for Inhibitors of PDE-IV (AID 607; active = well fitted activation curve with a large enough effect in the main read-out, with a control signal flat, not every such curve was filed as active); settings: HEK293 ACTOne CNG channel cells, membrane potential fluorescence; series mostly up to 22.9 µM
Sequence of 3',5'-cyclic-AMP phosphodiesterase 4B (Homo sapiens) (Q07343 whole entry, looked up): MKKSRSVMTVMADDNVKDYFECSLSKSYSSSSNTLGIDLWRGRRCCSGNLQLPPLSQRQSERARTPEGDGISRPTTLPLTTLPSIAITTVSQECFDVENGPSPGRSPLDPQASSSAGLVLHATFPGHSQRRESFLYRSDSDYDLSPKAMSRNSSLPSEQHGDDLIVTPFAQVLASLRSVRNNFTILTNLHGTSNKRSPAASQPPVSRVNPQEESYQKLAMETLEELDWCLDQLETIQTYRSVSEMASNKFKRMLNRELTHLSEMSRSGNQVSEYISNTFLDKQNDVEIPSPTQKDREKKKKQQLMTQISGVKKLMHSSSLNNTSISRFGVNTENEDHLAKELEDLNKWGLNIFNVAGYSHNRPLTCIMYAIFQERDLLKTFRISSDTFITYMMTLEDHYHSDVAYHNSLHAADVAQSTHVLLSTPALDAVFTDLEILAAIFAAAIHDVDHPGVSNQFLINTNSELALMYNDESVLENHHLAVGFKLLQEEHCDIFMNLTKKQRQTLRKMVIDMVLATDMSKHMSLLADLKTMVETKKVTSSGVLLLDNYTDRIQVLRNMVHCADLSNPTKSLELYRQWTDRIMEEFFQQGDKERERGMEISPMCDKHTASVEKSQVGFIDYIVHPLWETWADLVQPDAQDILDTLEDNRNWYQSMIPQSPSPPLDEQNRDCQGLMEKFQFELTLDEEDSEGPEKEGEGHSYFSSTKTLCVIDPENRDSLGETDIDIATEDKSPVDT
How it was run: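 ACTOne HEK293 cells carry a modified cAMP-gated CNG channel and express endogenous PDE4; plated 1000 cells/well, compounds up to 22.9 uM final. Membrane-potential dye fluorescence (ex 535/em 590) was read; parental cells received 10 uM forskolin + 100 uM RO 20-1724.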

[9] = molecular target: Dual specificity protein kinase CLK4 (Homo sapiens) (UniProt Q9HAZ1); test: qHTS Assay for Inhibitors of CDC-like Kinase 4 (Kinase-Glo Assay) (AID 1770); settings: recombinant Clk4, Kinase-Glo ATP depletion luminescence; series mostly up to 66.7 µM; note: nearly all actives have a fitted effect of over 65% in size; note: potency is the fitted concentration of half-maximal effect
Sequence of Dual specificity protein kinase CLK4 (Homo sapiens) (Q9HAZ1 whole entry, looked up): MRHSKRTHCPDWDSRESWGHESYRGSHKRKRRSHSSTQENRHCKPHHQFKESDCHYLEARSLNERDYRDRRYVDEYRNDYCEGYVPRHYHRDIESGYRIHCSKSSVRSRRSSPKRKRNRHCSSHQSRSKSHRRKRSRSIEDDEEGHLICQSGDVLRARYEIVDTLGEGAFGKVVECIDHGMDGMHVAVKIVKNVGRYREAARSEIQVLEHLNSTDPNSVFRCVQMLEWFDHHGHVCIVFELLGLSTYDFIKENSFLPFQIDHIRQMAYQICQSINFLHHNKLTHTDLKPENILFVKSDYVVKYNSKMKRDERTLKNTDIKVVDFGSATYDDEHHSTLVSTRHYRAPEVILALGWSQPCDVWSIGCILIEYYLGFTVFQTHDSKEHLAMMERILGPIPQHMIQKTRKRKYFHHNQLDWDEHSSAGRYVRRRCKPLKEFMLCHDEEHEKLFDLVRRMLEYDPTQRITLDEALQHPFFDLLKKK
How it was run: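 Luminescent ATP-depletion read-out (Kinase-Glo) after 4.5 h room-temperature reaction of Clk4 (25 nM final) with RS peptide (100 uM) and ATP (1 uM), pH 7.5 Tris buffer with MgCl2 and DTT.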

[10] = molecular target: Dual specificity protein kinase CLK4 (Homo sapiens) (UniProt Q9HAZ1); test: qHTS Assay for Inhibitors of CDC-like Kinase 4 (ADP-Glo Assay) (AID 1771); settings: recombinant CLK4, ADP-Glo luminescence; series mostly up to 80 µM; note: nearly all actives have a fitted effect of over 70% in size; note: potency is the fitted concentration of half-maximal effect
How it was run: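 ADP production was read by ADP-Glo luminescence after residual ATP depletion, following 1 h room-temperature reaction of 25 nM Clk4, 1 uM ATP and 100 uM RS peptide with MgCl2, EGTA, DTT and Triton X-100.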

[11] = molecular target: Dual specificity protein kinase CLK4 (Homo sapiens) (UniProt Q9HAZ1); test: qHTS Assay for Inhibitors of CDC-like Kinase 4 (ADP-FP Assay) (AID 1795); settings: Transcreener ADP fluorescence polarization; series mostly up to 50 µM; note: nearly all actives have a fitted effect of over 60% in size; note: potency is the fitted concentration of half-maximal effect;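 for activity change, negative = inhibition: recombinant human CLK4 phosphorylating RS repeat peptide at 1 µM ATP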
How it was run: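 Kinase activity was measured as ADP production using Transcreener orange tracer (4 nM) and ADP antibody (1 ug/mL) fluorescence polarization, with ADP calculated from a calibration curve. The 1 h reaction contained 6.25 nM Clk4, 1 uM ATP and 100 uM RS peptide at pH 7.5 with Mg2+.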

[12] = molecular target: Ubiquitin carboxyl-terminal hydrolase 1 (Homo sapiens) (UniProt O94782); test: Inhibitors of USP1/UAF1: Pilot qHTS (AID 504865); settings: purified USP1/UAF1, Ub-rhodamine cleavage fluorescence; series mostly up to 54.9 µM;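 note: rhodamine fluorescence freed from ubiquitin-rhodamine substrate followed over time; top concentration of the series differs between compounds; nearly all actives have a fitted effect of over 35% in size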
Sequence of Ubiquitin carboxyl-terminal hydrolase 1 (Homo sapiens) (O94782 whole entry, looked up): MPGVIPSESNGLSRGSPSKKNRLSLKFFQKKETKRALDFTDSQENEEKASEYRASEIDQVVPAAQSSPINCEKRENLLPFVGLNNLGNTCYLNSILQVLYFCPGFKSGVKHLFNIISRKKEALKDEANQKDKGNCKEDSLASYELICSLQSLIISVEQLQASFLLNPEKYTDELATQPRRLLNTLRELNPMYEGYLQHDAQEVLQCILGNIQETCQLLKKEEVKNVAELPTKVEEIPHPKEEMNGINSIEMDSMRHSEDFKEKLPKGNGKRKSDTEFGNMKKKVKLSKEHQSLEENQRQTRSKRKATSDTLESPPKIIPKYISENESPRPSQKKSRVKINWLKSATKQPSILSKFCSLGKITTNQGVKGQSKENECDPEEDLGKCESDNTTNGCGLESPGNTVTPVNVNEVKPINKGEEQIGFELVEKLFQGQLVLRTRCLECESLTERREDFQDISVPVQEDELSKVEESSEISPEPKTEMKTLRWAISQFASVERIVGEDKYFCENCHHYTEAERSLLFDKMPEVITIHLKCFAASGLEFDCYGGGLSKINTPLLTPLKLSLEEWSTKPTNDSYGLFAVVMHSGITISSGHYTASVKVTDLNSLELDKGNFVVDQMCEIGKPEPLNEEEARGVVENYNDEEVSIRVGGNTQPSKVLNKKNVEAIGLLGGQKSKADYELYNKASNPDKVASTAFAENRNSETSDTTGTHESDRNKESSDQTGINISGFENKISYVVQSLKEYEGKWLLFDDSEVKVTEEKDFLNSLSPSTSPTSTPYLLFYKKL
How it was run: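 Deubiquitinase activity followed as kinetic rhodamine fluorescence release from 150 nM Ub-Rho. 1 nM USP1/UAF1 with compound, after 15 min room-temperature preincubation, in HEPES pH 7.8 buffer containing TCEP, EDTA, BSA and Tween-20.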

[13] = Primary qHTS for small molecule stabilizers of the endoplasmic reticulum resident proteome: Secreted ER Calcium Modulated Protein (SERCaMP) assay (AID 1508630); settings: SH-SY5Y GLuc-SERCaMP (Gaussia luciferase released on ER calcium loss) secretion, thapsigargin, luminescence; series mostly up to 38.4 µM
How it was run: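 The SH-SY5Y reporter protocol was run at 3 concentrations up to 38.3 uM (primary) or 11 concentrations (follow-up): 16 h compound, 100 nM thapsigargin for 4 h, then extracellular luciferase luminescence.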

[14] = molecular target: Cytochrome P450 3A4 (Homo sapiens) (UniProt P08684); test: qHTS Assay for Inhibitors and Substrates of Cytochrome P450 3A4 (AID 884); settings: recombinant CYP3A4, Luciferin-PPXE luminescence; series mostly up to 57.1 µM; note: potency is the fitted concentration of half-maximal effect; nearly all actives have a fitted effect of over 50% in size
Sequence of Cytochrome P450 3A4 (Homo sapiens) (P08684 whole entry, looked up): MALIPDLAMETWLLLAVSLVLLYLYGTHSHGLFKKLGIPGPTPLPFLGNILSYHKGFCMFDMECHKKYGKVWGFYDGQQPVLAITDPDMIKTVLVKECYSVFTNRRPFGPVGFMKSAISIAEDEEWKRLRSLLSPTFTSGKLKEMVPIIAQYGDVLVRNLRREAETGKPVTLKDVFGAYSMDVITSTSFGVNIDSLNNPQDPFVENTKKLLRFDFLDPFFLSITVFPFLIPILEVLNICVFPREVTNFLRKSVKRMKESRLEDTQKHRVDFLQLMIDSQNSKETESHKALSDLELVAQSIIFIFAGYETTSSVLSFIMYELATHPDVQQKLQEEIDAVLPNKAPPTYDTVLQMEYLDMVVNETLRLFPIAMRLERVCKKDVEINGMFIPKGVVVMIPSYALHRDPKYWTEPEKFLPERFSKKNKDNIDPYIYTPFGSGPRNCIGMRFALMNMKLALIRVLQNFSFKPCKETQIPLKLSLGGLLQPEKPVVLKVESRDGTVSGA
How it was run: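 Luminescent readout of luciferin produced by CYP3A4 (20 nM) dealkylation of Luciferin-PPXE, 25 uM (its KM). NADPH-driven reaction ran 60 min at RT after 10 min compound preincubation; data scaled to 57 uM ketoconazole as 100% inhibition.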

[15] = molecular target: Cytochrome P450 3A4 (Homo sapiens) (UniProt P08684); test: qHTS Assay for Activators of Cytochrome P450 3A4 (AID 885); settings: recombinant CYP3A4, Luciferin-PPXE luminescence, 60 min; series mostly up to 57.1 µM; note: nearly all actives have a fitted effect of over 65% in size
How it was run: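 CYP3A4 activity: Luciferin-PPXE O-dealkylation, 25uM substrate, 200mM KPO4, RT throughout. Read-out is luciferase luminescence; higher values reflect activation.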

[16] = qHTS Assay for Identification of Small Molecule Agonists for Hypoxia Response Element Signaling Pathway (AID 914; active = well fitted activation curve with a large enough effect in the signal ratio, with a control signal flat, not every such curve was filed as active; the % refers to the signal ratio); settings: ME-180 (cervical carcinoma) HRE-bla reporter, beta-lactamase ratio, CoCl2, 17 h; activation: stronger effect = higher value
How it was run: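 A beta-lactamase reporter under hypoxia response element control in ME-180 cells served as the system. Compound titrations plus EC50 CoCl2 ran 17 h at 37 degrees Celsius; AC50 values were fitted from %Activity.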

Row | SMILES | Potency [1] [µM] | activity change, negative = inhibition [2] [%] | activity change, negative = inhibition [3] [%] | activity, negative = inhibition [4] [%] | Potency [5] [µM] | Potency [6] [µM] | Potency [7] | Potency [8] | Potency [9] | Potency [10] | Potency [11] | Potency [12] | outcome [13] | Potency [14] | Potency [15] | activation [16] [%]
1 | O=c1c(-c2ccc(Cl)cc2)nc2cnc(Nc3ccccc3)nc2n1C1CC1 | > 11.4 | -1.39 | -9.46 | -0.41 | > 9.22 | > 46 | inactive | inactive | inactive | inactive | inactive | inactive | inactive |  |  | 
2 | COCCn1c(=O)c(C)nc2cnc(N3CCOCC3)nc21 | > 11.4 | -1.95 | -1.73 |  | > 9.22 | > 46 | inactive | inactive | inactive | inactive | inactive | inactive | inactive |  |  | 
3 | Cc1noc(C)c1-c1cncnc1Nc1ccccc1 | > 2.29 | 13.6 | 11.7 | 10.3 | > 46 | > 46 | inactive | inactive | inactive | inactive | inactive | inactive | inactive | 3.16 µM (active) | inactive | 
4 | c1ccc(CNc2ncnc3ccc(-c4ccoc4)cc23)cc1 | > 11.4 | -25 | 11.4 | -19.6 | > 46 | > 46 | inactive | inactive | 14.1 µM (active) | 12.6 µM (active) | 12.6 µM (active) | inactive | inactive |  |  | 
5 | Cn1cc(-c2nc3cnc(OCc4ccccc4)nc3n(CCC#N)c2=O)c2ccccc21 | > 11.4 | 3.51 | 9.29 | 27.1 | > 46 | > 46 | inactive | inactive | inactive | inactive | inactive | inactive | inactive |  |  | 
6 | COCCn1c(=O)cnc2cnc(N3CCOCC3)nc21 | > 11.4 | 8.71 | -0.664 | -12.6 | > 9.22 | > 46 | inactive | inactive | inactive | inactive | inactive | inactive | inactive |  |  | -5.07
